Values joined by “and” are separate entries in the source; they are usually repeats but may differ in a detail not shown here. Equal values may be shown once. Compounds without any hit were thinned out: in the full panel of roughly 83,000, 20% have a hit.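 Compound tested at a single concentration for 48 hours in 96-well plates; a percent growth value below 10 was scored as active.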 Values without a mark were called inactive. Active and inactive are the calls of the source.
Test system: MDA-MB-468 breast
Test: NCI-60 one-dose screen, 48 h (100 = growth as untreated, 0 = no growth, -100 = all killed)
Conditions: 10 µM unless noted

## CC(C)C[C@@H](C(=O)N[C@H](C(=O)OC1CCCC1)c1ccccc1)[C@H](O)C(=O)NO
  growth: 16.9%

## O=C1/C(=C\c2ccco2)SC(=S)N1CCc1ccc(O)cc1
  growth: 54.9%

## CC1CCCC(CC(N)=O)CC1 (stereo not given)
  growth: 97.9%

## COC(=O)N/N=C/c1c[n+]([O-])c2ccccc2[n+]1[O-]
  growth: 110%

## Cc1ccc(S(=O)(=O)NC(=O)n2cc(-c3ccncc3)c(-c3ccc(Cl)c(O)c3)n2)cc1
  growth: 101%

## Cc1nn(-c2ccc([N+](=O)[O-])cc2)c2ncnc(N/N=C/c3ccccc3O)c12
  growth: -16.6% (active)

## C=C1C(=O)O[C@H]2[C@H]1CC/C(COC(=O)c1cc3ccccc3o1)=C\CC[C@@]1(C)O[C@@H]21
  growth: -71.2% (active)

## CCOC(=O)C(=CNc1ccccc1[N+](=O)[O-])C(=O)OCC
  growth: 86%

## CC1(C)N=C(N)N=C(N)N1c1cc(Cl)ccc1Cl
  growth: 53.5%

## CCc1c(C(=O)Nc2ccc3ccccc3c2)[nH]c(C)c1C(C)=O
  growth: 83.7%

## COc1ccc(/C=C(/C(=O)N2CCCCC2)c2cc(OC)c(OC)c(OC)c2)cc1
  growth: 13.3%

## C#CC(=O)N(c1ccc(OC)cc1OC)C(C(=O)NCC(=O)OCC)c1cccs1 (stereo not given)
  growth: 20.2%

## OB(O)c1cccc(-c2nc3ccc4[nH]ncc4c3c3c2CCCC3)c1F
  growth: 55.3%

## CN(C)C(=O)c1cc(-c2ccc3ncnc(NCc4ccccc4)c3c2)cnc1N
  growth: 71.9%

## CCCc1cc2cc(-n3nc(CC)c4c3CC(C)(C)CC4=O)cc(NC3CCC(O)CC3)c2c(=O)[nH]1 (stereo not given)
  growth: -22.7% (active)

## COc1cc(OC)c(S(N)(=O)=O)cc1C(=O)/C=C/c1ccccc1
  growth: -43.4% (active)

## O=C(Nc1cccc(C(F)(F)F)c1)Oc1ccc(Cl)c2cccnc12
  growth: -27.2% (active)

## C[n+]1c(/C=C\C=C\N2CCCCC2)sc2ccccc21
  growth: -17% (active)

## Cc1nn(-c2ccccc2)c2nc(Cl)c(/C=C/C(=O)c3ccccc3)c(-c3ccccc3)c12
  growth: 105%

## CC1(C)NCCC[C@]2(C)[C@H]3CC(=O)[C@H]4[C@@H]5C[C@](C)(CO)CC[C@]5(C)CC[C@@]4(C)[C@]3(C)CC[C@@H]12
  growth: 86.9%

## O=c1cc/c(=N\Nc2ccccc2)c(=O)/c1=N/Nc1ccccc1
  growth: 106%

## COc1ccc(-c2nc(Nc3ccc(F)cc3)nc(Nc3ccc4c(c3)nc(C)n4Cc3ccccc3)n2)cc1
  growth: 28.4%

## COc1ccc(/C=N\Nc2ccc([N+](=O)[O-])cn2)cc1OC
  growth: 79.1%

## CC(C)=CCC[C@](C)(O)[C@H]1CC[C@]2(C)[C@@H]1CC[C@@H]1[C@@]3(C)C/C(=C/c4cccc([N+](=O)[O-])c4)C(=O)C(C)(C)[C@@H]3CC[C@]12C
  growth: 84.3%

## C=CCc1c(O)c(C(=O)/C=C/c2ccc(Cl)cc2)c(OC)c2ccoc12
  growth: 19.9%

## Cc1nn(-c2ccc(Cl)cc2)c(=O)n1CCN1CCOCC1
  growth: 90.3%

## CNCCCNCCCN1C(=O)c2ccc3c4c(ccc(c24)C1=O)C(=O)N(CCCNCc1ccccc1OC)C3=O
  growth: -69.5% (active)

## CCOc1ccc2c(c1)/C(=C\C=C\C1CC(C)C3CC(OCC)CCC3N1CC)CC(C)N2CC (stereo not given)
  growth: -37.3% (active)

## COc1ccc(C(=O)c2cc3c(N)c(C(=O)Nc4cccc(Br)c4C)sc3nc2C)cc1
  growth: -1.96% (active)

## COc1cc(/C=C/C(=O)C2=C(/C=C/c3ccc(O)c(OC)c3)NC(=O)NC2c2ccc(O)c(OC)c2)ccc1O (stereo not given)
  growth: 88.7%

## COc1ccc2nc(-c3ccccc3)cc(C(C)=O)c2c1
  growth: 68%

## Cn1cc(-c2csc(-c3cn(C)c4ccc(Br)cc34)n2)c2cnccc21
  growth: -68.4% (active)

## CC(C)(C)c1ccc(Cn2cc(CSc3nc4ccccc4s3)nn2)cc1
  growth: 93.6%

## Nc1c(C(=O)Nc2ccccc2)sc2nc3c(cc12)CCC3
  growth: 49.7%

## NCC(=O)NC(CC(=O)O)C(=O)O (stereo not given)
  growth: 102%

## Clc1ccc(-c2nc3ccccc3s2)cc1Cl
  growth: 110%

## CN(C)CCCn1c2c(c3cnccc3c1=O)C(=O)c1ccccc1-2
  growth: -1.59% (active)

## Cc1ccc(-c2cc(-c3ccccc3C)[nH]c(=O)c2C#N)s1
  growth: 99.3%

## O=C(/C=C/c1ccc(B(O)O)cc1)/C=C/c1ccc(B(O)O)cc1
  growth: 1.24% (active)

## Clc1ccc(CCC(Cn2ccnc2)Sc2c(Cl)cccc2Cl)cc1 (stereo not given)
  growth: 36.9%

## O=S(=O)(O)c1cccnc1
  growth: 124%

## CCCCCCN1CCN(Cc2ccc(N(CC)CC)cc2)C(=O)C1=O
  growth: 22.9%

## Cc1cc(=O)n(C(=S)Nc2ccc(Cl)cc2)c2cc(O)ccc12
  growth: 98.7%

## O=C(Nc1ccc(-n2ccc3c(NC(=O)c4ccccc4)ncnc32)cc1)c1ccc(Cl)c(C(F)(F)F)c1
  growth: -5.36% (active)

## CCCCCCC/C=N/NC(=O)c1ccc(-n2cc(-c3ccccc3)nn2)cc1
  growth: 82.6%

## c1ccc2cc(Cn3c(-c4ccc5ccccc5c4)[n+](Cc4ccc5ccccc5c4)c4ccccc43)ccc2c1
  growth: -42.9% (active)

## COc1cc(C2C3=C(COC3=O)N(CCO)c3cc4c(cc32)OCCO4)cc(OC)c1O (stereo not given)
  growth: -24.4% (active)

## C/C(=N\NC(=O)C(C)SC(C)C(=O)N/N=C(\C)c1cccnc1)c1cccnc1 (stereo not given)
  growth: 103%

## CC1(C)CC[C@]23CC[C@]4(C)[C@H](CC[C@@H]5[C@@]6(C)C/C(=C/O)C(=O)C(C)(C)[C@@H]6CC[C@]54C)[C@H]2[C@H]1OC3
  growth: 119%

## O=C(/C=C/c1ccccc1)c1cccs1
  growth: 80.2%

## CCCn1nc(C(=O)N(C)Cc2ccccc2)c2c1CCC(N1CCc3ccccc31)C2 (stereo not given)
  growth: 92.8%

## COc1ccc(-c2nn(C(=O)c3cc(OC)c(OC)c(OC)c3)c3cc(N)ccc23)cc1
  growth: -1.08% (active)

## CCN(CC)c1ccc(/C=C/C2=[N+](C)c3ccccc3C2(C)C)cc1
  growth: 20.4%

## Fc1ccc(-c2cnc3nonc3n2)c(F)c1
  growth: 73.3%

## COC(=O)c1cc(-c2ccc(Cl)c(Cl)c2)[nH]c(=O)c1C#N
  growth: 99.6%

## Nc1c(C(=O)Nc2ccccn2)sc2nc3c(cc12)C(=O)CCC3
  growth: 7.45% (active)

## N#Cc1c(-c2ccc(Cl)cc2)nc(NN=Cc2ccc[nH]2)nc1N1CCOCC1
  growth: 78.2%

## O=C(O)C1CCCN1C(=O)OCc1ccccc1 (stereo not given)
  growth: 115%

## COC(=O)CC[C@@H]1O[C@@H](c2ccc(F)cc2)[C@@H](O)[C@H]1O
  growth: 96.5%

## N[C@H](CS)C(=O)O
  growth: 93.1%

## CC1(C)OC2OC3C(CN)OC(c4ccccc4)OC3C2O1 (stereo not given)
  growth: 116%

## O=C(c1c[nH]c2ccccc12)c1n[nH]c(=S)n1-c1cccc(Br)c1
  growth: 98.7%

## COc1ccc(/C(C)=C(/c2ccc(OCCCN(C)C)cc2)c2ccc(OC(=O)Cc3ccccc3)cc2)cc1
  growth: 87.2%

## CCN(C(=O)Nc1ccccc1Cl)c1ccccc1
  growth: 97.4%

## Cc1ccc(S(=O)(=O)N2C/C(=C\c3cc(F)cc(F)c3)C(=O)/C(=C/c3cc(F)cc(F)c3)C2)cc1
  growth: -43.3% (active)

## O=C1/C(=C/c2ccc(C(F)(F)F)cc2)COc2ccc(O)c(O)c21
  growth: -36.8% (active)

## O=C(CCN1CCOCC1)Nc1ccc(Cn2nnc3c2C(=O)c2nnn(Cc4ccc(NC(=O)CCN5CCOCC5)cc4)c2C3=O)cc1
  growth: -72.2% (active)

## CN(C)C(=O)OCc1nc2c(N3CCOCC3)nc(-c3ccccc3)nc2n1C
  growth: -61.1% (active)

## CCCCCCCCN=C(NCCCCCCCC)SCc1cccc2ccccc12
  growth: -93.9% (active)

## Cc1ccc2ccc3ccc(C)nc3c2n1.Cc1ccc2ccc3ccc(C)nc3c2n1.Oc1c(Cl)cc(Cl)c2ccc(CN3CCCCC3)nc12.[Ru]
  growth: -80% (active)

## CCCCC(CCCCCC(CCCC)C1NC(C)Cc2cc(OC)c(OC)cc21)C1NC(C)Cc2cc(OC)c(OC)cc21 (stereo not given)
  growth: -84.7% (active)

## CCOC(=O)Cc1csc2nc(-c3ccccc3)nn12
  growth: 108%

## Cc1nc2sc(C(=O)Nc3ccccc3)c(N)c2cc1C(C)O (stereo not given)
  growth: 28.6%

## COc1ccc2c(c1)cn1c3ccc(O)cc3nc(N)c21
  growth: 14.2%

## O=C(O)c1ccc(-c2nn(-c3ccc(C(=O)O)cc3)cc2/C=N/Nc2c(F)c(F)cc(F)c2F)cc1
  growth: 117%

## c1ccc(C2=NN[C@H](c3cn(-c4ccccc4)nc3-c3ccccc3)C2)cc1
  growth: 28.2%

## Clc1ccc(Oc2ccc(Nc3ncnc4onc(-c5ccccc5)c34)cc2)c(Cl)c1
  growth: 95.1%

## O=C(/C=C/Nc1ccc(S(=O)(=O)Nc2ncccn2)cc1)c1ccc(N=Cc2c(O)[nH]c3ccccc23)cc1
  growth: 109%

## O=C(Nc1nc(-c2ccccc2)cs1)c1cc(O)c(O)c(O)c1
  growth: 46.3%

## OC(c1cc(-c2cccc(Cl)c2)nc2ccccc12)C1CCCCN1 (stereo not given)
  growth: -77.5% (active)

## COc1ccc(/C=C2\CN(Cc3cn(CCCNc4ccnc5cc(Cl)ccc45)nn3)C/C(=C\c3ccc(OC)cc3)C2=O)cc1
  growth: 57.5%

## CCOC(=O)C1=C(C)N2C(=NC3=C(CCC/C3=C\c3ccc(Cl)cc3)C2c2ccc(Cl)cc2)S1 (stereo not given)
  growth: 4.45% (active)

## COc1ccccc1OCC(O)CO (stereo not given)
  growth: 114% and 92.9%

## CCC(=O)c1ccc(O)c(OC)c1
  growth: 103%

## CN1CCc2c(sc3nc4n(-c5ccc(Cl)cc5)c(=O)[nH]n4c(=O)c23)C1
  growth: 114%

— PubChem BioAssay (NCI)
